This note sets out measurements from PubChem BioAssay (NCI).

The nature of assay [1]: NCI Yeast Anticancer Drug Screen. Data for the rad50 strain (AID 155).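 Also: 0% = growth of vehicle-only cultures of the same strain.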 The conditions noted are these: S. cerevisiae rad50 strain growth inhibition, hits give high values. Summed up: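 A DNA repair-deficient yeast mutant serves as the test organism; compound-induced growth inhibition is calculated against vehicle-treated cells.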
A short description of assay [2]: NCI Yeast Anticancer Drug Screen. Data for the mec2-1 strain (AID 157). The settings on record: S. cerevisiae mec2-1 strain, hits give high values. The method in brief:
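Compounds were applied to mec2-1 yeast cells. Their growth was then compared with that of vehicle-treated cultures to give growth inhibition.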

Assay [3] is described as follows: NCI Yeast Anticancer Drug Screen. Data for the sgs1 mgt1 strain (AID 161).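 Also: 0% = growth of cultures given vehicle only.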 The settings on record: S. cerevisiae sgs1 mgt1 strain, hits give high values. The method in brief:
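Percent growth inhibition was derived by comparing compound-exposed mutant yeast with vehicle-exposed cultures. The strain carries alterations in DNA damage repair.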

The nature of assay [4]: NCI Yeast Anticancer Drug Screen. Data for the cln2 rad14 strain (AID 165).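 Also: 0% = growth equal to vehicle treated cultures.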 The settings on record: S. cerevisiae cln2 rad14 strain, hits give high values. Summed up:
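Strain: cln2 rad14 yeast, altered in cell cycle control and DNA damage repair. Read-out: growth inhibition vs vehicle.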

The nature of assay [5]: NCI Yeast Anticancer Drug Screen. Data for the bub3 strain (AID 167). The settings on record: S. cerevisiae bub3 mutant strain, hits give high values. Summed up:
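Inhibition values come from growth of compound-treated mutant yeast normalised to vehicle-treated controls.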

Assay [6] in a line: NCI Yeast Anticancer Drug Screen. Data for the mlh1 rad18 strain (AID 175). The conditions noted are these: S. cerevisiae mlh1 rad18 strain growth inhibition, hits give high values. The method in brief: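 A repair-deficient yeast strain is exposed to test compound, and growth is scored relative to vehicle-treated controls.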
[7] abbreviates: at 5.0 µM (retest, dose inferred, filed as 0.5).
Where [8] appears, read: at 50.0 µM (retest, dose inferred, filed as 5.0).

The panel holds about 79,000 compounds, 15% with a hit somewhere; the sample as a whole holds those more often. Unmarked numbers belong to inactive results. Calls of active or inactive are those of the source. Rule as the data show it: active = growth inhibition above about 70%; inactive = the rest.

In the case of `CC1=NN(c2ccccc2)C(=O)C1N=Nc1cc(Cl)cc(S(=O)(=O)O)c1O` (stereo not given), the growth inhibition in assay [1] (setting [7]) was 59%; in assay [1] (setting [8]), 99% (active); in assay [1] (at 50.0 µM), 66.3%; in assay [2] (setting [7]), 66%; in assay [2] (setting [8]), 99% (active); in assay [2] (at 50.0 µM) it was 21.6%. Further, the growth inhibition in assay [3] (setting [7]) was 21%; in assay [3] (setting [8]), 52%; in assay [3] (at 50.0 µM), 55.7%; in assay [4] (setting [7]), 21%; in assay [4] (setting [8]) it was 30%; in assay [4] (at 50.0 µM), 29.7%. Moreover, the growth inhibition was 66% in assay [5] (setting [7]); 30% in assay [5] (setting [8]); 26.3% in assay [5] (at 50.0 µM); 52% in assay [6] (setting [7]); 99% (active) in assay [6] (setting [8]); 42.5% in assay [6] (at 50.0 µM).

Regarding `O=C1C=C(c2ccccc2)S(=O)(=O)c2c(O)cccc21`, the growth inhibition is 88% (active) in assay [1] (setting [7]); 100% (active) in assay [1] (setting [8]); 99.6% (active) in assay [1] (at 50.0 µM); 76% (active) in assay [2] (setting [7]); 100% (active) in assay [2] (setting [8]); 99.6% (active) in assay [2] (at 50.0 µM). Also, the growth inhibition in assay [3] (setting [7]) is 80% (active); in assay [3] (setting [8]), 100% (active); in assay [3] (at 50.0 µM), 99.5% (active); in assay [4] (setting [7]), 46%; in assay [4] (setting [8]), 99% (active); in assay [4] (at 50.0 µM) it was 99% (active). Moreover, the growth inhibition in assay [5] (setting [7]) was 71% (active); in assay [5] (setting [8]), 99% (active); in assay [5] (at 50.0 µM), 99.2% (active); in assay [6] (setting [7]), 94% (active); in assay [6] (setting [8]) it was 100% (active); in assay [6] (at 50.0 µM) it was 99.7% (active).

Consider `CC(=O)O/C=C1\c2ccccc2CCC1c1ccc2ccccc2c1` (stereo not given), for which the growth inhibition in assay [1] (setting [7]) is 7%; in assay [1] (setting [8]), -5%; in assay [1] (at 50.0 µM), -4.45%; in assay [2] (setting [7]), -4%; in assay [2] (setting [8]), -13%; in assay [2] (at 50.0 µM), -23.9%. Moreover, the growth inhibition is 1% in assay [3] (setting [7]); 11% in assay [3] (setting [8]); 0.3% in assay [3] (at 50.0 µM); -19% in assay [4] (setting [7]); -22% in assay [4] (setting [8]); 1.45% in assay [4] (at 50.0 µM). Further, the growth inhibition is 5% in assay [5] (setting [7]); 4% in assay [5] (setting [8]); 27.9% in assay [5] (at 50.0 µM); 9% in assay [6] (setting [7]); 9% in assay [6] (setting [8]); -0.15% in assay [6] (at 50.0 µM).

As to `O=[N+]([O-])C12CCCCC1([N+](=O)[O-])CCCC2` (stereo not given), the growth inhibition in assay [1] (setting [7]) is -1%; in assay [1] (setting [8]), 41%; in assay [1] (at 50.0 µM), 62.9%; in assay [2] (setting [7]), -5%; in assay [2] (setting [8]), 30%; in assay [2] (at 50.0 µM), 21.6%. Moreover, the growth inhibition in assay [3] (setting [7]) was -3%; in assay [3] (setting [8]), 33%; in assay [3] (at 50.0 µM), 35.5%; in assay [4] (setting [7]) it was -9%; in assay [4] (setting [8]), 22%; in assay [4] (at 50.0 µM), 31.1%. Further, the growth inhibition in assay [5] (setting [7]) was -1%; in assay [5] (setting [8]), 65%; in assay [5] (at 50.0 µM), 84.8% (active); in assay [6] (setting [7]), 0%; in assay [6] (setting [8]), 28%; in assay [6] (at 50.0 µM), 37.8%.

For the compound `COc1ccc(N=NN(C)C)cc1`, the growth inhibition in assay [1] (setting [7]) was -13%; in assay [1] (setting [8]), 65%; in assay [1] (at 50.0 µM), 97% (active); in assay [2] (setting [7]), 13%; in assay [2] (setting [8]), 28%; in assay [2] (at 50.0 µM) it was 70.3% (active). The growth inhibition in assay [3] (setting [7]) is -7%; in assay [3] (setting [8]), 35%; in assay [3] (at 50.0 µM) it was 83.7% (active); in assay [4] (setting [7]), -42%; in assay [4] (setting [8]) it was 26%; in assay [4] (at 50.0 µM) it was 76.5% (active). Also, the growth inhibition in assay [5] (setting [7]) was -12%; in assay [5] (setting [8]), 50%; in assay [5] (at 50.0 µM), 72% (active); in assay [6] (setting [7]) it was 17%; in assay [6] (setting [8]) it was 92% (active); in assay [6] (at 50.0 µM), 94.6% (active).

As for `CC12C(=O)OC(=O)C1C1c3ccccc3C2c2ccccc21` (stereo not given), the growth inhibition in assay [1] (setting [7]) was 71% (active); in assay [1] (setting [8]), 99% (active); in assay [1] (at 50.0 µM), 89.7% (active); in assay [2] (setting [7]), 82% (active); in assay [2] (setting [8]), 99% (active); in assay [2] (at 50.0 µM), 89.5% (active). The growth inhibition in assay [3] (setting [7]) is 26%; in assay [3] (setting [8]), 90% (active); in assay [3] (at 50.0 µM), 89.3% (active); in assay [4] (setting [7]) it was 51%; in assay [4] (setting [8]) it was 95% (active); in assay [4] (at 50.0 µM), 86.8% (active). Further, the growth inhibition in assay [5] (setting [7]) is 54%; in assay [5] (setting [8]) it was 90% (active); in assay [5] (at 50.0 µM) it was 89.5% (active); in assay [6] (setting [7]) it was 76% (active); in assay [6] (setting [8]) it was 99% (active); in assay [6] (at 50.0 µM), 88% (active).

Regarding `CC1C[C@]2(C)C(=S)Nc3ccccc3[C@@H]2Nc2ccccc21` (stereo not given in full), the growth inhibition is -1% in assay [1] (setting [7]); 43% in assay [1] (setting [8]); 21.9% in assay [1] (at 50.0 µM); 8% in assay [2] (setting [7]); 55% in assay [2] (setting [8]); 17.9% in assay [2] (at 50.0 µM). Moreover, the growth inhibition was 23% in assay [3] (setting [7]); 74% (active) in assay [3] (setting [8]); 48.8% in assay [3] (at 50.0 µM); 26% in assay [4] (setting [7]); 60% in assay [4] (setting [8]); 19.8% in assay [4] (at 50.0 µM). The growth inhibition in assay [5] (setting [7]) was 24%; in assay [5] (setting [8]) it was 82% (active); in assay [5] (at 50.0 µM) it was 42.3%; in assay [6] (setting [7]), 6%; in assay [6] (setting [8]) it was 58%; in assay [6] (at 50.0 µM) it was 63.3%.

`C[N+](C)(CCO)Cc1ccccc1`: the growth inhibition in assay [1] (setting [7]) is -4%; in assay [1] (setting [8]) it was 10%; in assay [1] (at 50.0 µM), -19.4%; in assay [2] (setting [7]) it was 1%; in assay [2] (setting [8]), 0%; in assay [2] (at 50.0 µM), 1.6%. Besides, the growth inhibition is -5% in assay [3] (setting [7]); -37% in assay [3] (setting [8]); 11.2% in assay [3] (at 50.0 µM); -1% in assay [4] (setting [7]); 2% in assay [4] (setting [8]); -30.6% in assay [4] (at 50.0 µM). In addition, the growth inhibition is 8% in assay [5] (setting [7]); 39% in assay [5] (setting [8]); 74.2% (active) in assay [5] (at 50.0 µM); -4% in assay [6] (setting [7]); 6% in assay [6] (setting [8]); 34% in assay [6] (at 50.0 µM).

Regarding `CC1CC(N)=NC1C(=O)NCCC#N` (stereo not given), the growth inhibition in assay [1] (setting [7]) was 20%; in assay [1] (setting [8]) it was 8%; in assay [1] (at 50.0 µM), 10.9%; in assay [2] (setting [7]) it was 27%; in assay [2] (setting [8]), 8%; in assay [2] (at 50.0 µM), 3.25%. The growth inhibition in assay [3] (setting [7]) is 38%; in assay [3] (setting [8]), 17%; in assay [3] (at 50.0 µM), 64.1%; in assay [4] (setting [7]), 14%; in assay [4] (setting [8]), 2%; in assay [4] (at 50.0 µM), 72% (active). In addition, the growth inhibition in assay [5] (setting [7]) is 25%; in assay [5] (setting [8]), -12%; in assay [5] (at 50.0 µM), 62.6%; in assay [6] (setting [7]) it was 30%; in assay [6] (setting [8]) it was 11%; in assay [6] (at 50.0 µM), 66.7%.

Regarding `COc1cc(Nc2ccc(Oc3ccc(O)cc3)cc2)c2ncccc2c1`, the growth inhibition in assay [1] (setting [7]) was 6%; in assay [1] (setting [8]), 31%; in assay [1] (at 50.0 µM), 42.5%; in assay [2] (setting [7]) it was -12%; in assay [2] (setting [8]), 51%; in assay [2] (at 50.0 µM), 53.1%. Moreover, the growth inhibition was -12% in assay [3] (setting [7]); 34% in assay [3] (setting [8]); 22.4% in assay [3] (at 50.0 µM); 2% in assay [4] (setting [7]); 22% in assay [4] (setting [8]); 57.4% in assay [4] (at 50.0 µM). Moreover, the growth inhibition in assay [5] (setting [7]) was -9%; in assay [5] (setting [8]) it was 5%; in assay [5] (at 50.0 µM) it was 7.85%; in assay [6] (setting [7]), 14%; in assay [6] (setting [8]), 59%; in assay [6] (at 50.0 µM), 76% (active).
